Hits are enriched below; roughly 2.7% of the tested compounds scored in any of these assays.
pAkt inh = Akt phosphorylation inhibition; 360,000 tested, 0.32% active; Neuro2A IGF-stimulated pAkt S473 HTRF, 20 min; stronger effect = lower value; activity change, % for hits at 50 µM; AID 651550; in the data active = activity change below about -80%; inconclusive = mostly about -51% to -80%
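Single-point screen (50 µM final compound) in Neuro2A cells stimulated 20 min with 6 nM IGF at 37 deg C. After lysis, Ser473-phosphorylated Akt read by HTRF (ex 330 nm, em 615/665 nm) as the 665/615 ratio.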
gsp antagonist = antagonizes gsp, the McCune-Albright syndrome mutation | gsp-mutant cells, cAMP HTRF, 30 min | Potency, µM (titrated, usually from 76.9 µM), usual class: inhibitors | 340,000 tested, 0.4% active; calls by dose curve; cell line not stated here;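 also: intracellular cAMP measured with PDE inhibitor Ro 20-1724 present during compound exposure; nearly all actives have a fitted effect of over 65% in size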
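Measurement of cellular cAMP by homogeneous time-resolved fluorescence following a 30 min compound exposure at 37C. The PDE inhibitor […] was present throughout; the assay buffer was DPBS with 0.05% BSA and 0.005% Tween 20.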
ClpP mod = qHTS Assay for Activators of ClpP. purified B. subtilis ClpP, FRET peptide cleavage, 20 min. Potency, µM (top dose mostly 57.5 µM). 340,000 tested, 1.9% active. AID 651965, 2013; active = well fitted falling curve with a large enough effect; inconclusive = small, poorly fitted or top-dose-only effect; inactive = no such curve, though single readings can be large or run the other way; also: the source files actives as falling curves though it sought activators and does not explain the sign; nearly all actives have a fitted effect of over 65% in size
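FRET quenching reversal measured ClpP activation: 10 microg/mL B. subtilis ClpP at pH 8 with the FRET-FV decapeptide, read at 430 nm after 320 nm excitation. The 20-min minus 0-min signal was scaled between DMSO/no-enzyme wells and ADEP (5.8 microM final).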
gsp agonist = gsp mutant agonism; 340,000 tested, 0.13% active; Potency, µM (series often up to 76.9 µM), usual class: activators; AID 624287; gsp mutant cells, cAMP HTRF, 30 min; active = well fitted activation curve with a large enough effect; inconclusive = small, poorly fitted or top-dose-only effect, or another doubt; inactive = no such curve, though single readings can be large or run the other way; cell line not stated here;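 also: phosphodiesterase inhibitor Ro 20-1724 added with compounds to block cAMP breakdown; nearly all actives have a fitted effect of over 60% in size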
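Cells stably selected in G418 were plated at 2000/well, grown 16-24 hr, then given compounds in DMSO with the PDE inhibitor […] (300 uM solution added) for 30 min at 37C; cAMP was read by HTRF.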
RXFP1 agonist = RXFP1 (human) receptor agonism. Q9HBX9. HEK293T-RXFP1 cAMP TR-FRET, 30 min; response scale: percent of porcine relaxin response, buffer zero. Potency, µM (doses to about 57.5 µM), most hits filed as activators. 370,000 tested, 0.3% active. AID 2676; active = well fitted activation curve with a large enough effect; inconclusive = small, poorly fitted or top-dose-only effect; also: nearly all actives have a fitted effect of over 60% in size
Target sequence (Q9HBX9 whole entry, looked up): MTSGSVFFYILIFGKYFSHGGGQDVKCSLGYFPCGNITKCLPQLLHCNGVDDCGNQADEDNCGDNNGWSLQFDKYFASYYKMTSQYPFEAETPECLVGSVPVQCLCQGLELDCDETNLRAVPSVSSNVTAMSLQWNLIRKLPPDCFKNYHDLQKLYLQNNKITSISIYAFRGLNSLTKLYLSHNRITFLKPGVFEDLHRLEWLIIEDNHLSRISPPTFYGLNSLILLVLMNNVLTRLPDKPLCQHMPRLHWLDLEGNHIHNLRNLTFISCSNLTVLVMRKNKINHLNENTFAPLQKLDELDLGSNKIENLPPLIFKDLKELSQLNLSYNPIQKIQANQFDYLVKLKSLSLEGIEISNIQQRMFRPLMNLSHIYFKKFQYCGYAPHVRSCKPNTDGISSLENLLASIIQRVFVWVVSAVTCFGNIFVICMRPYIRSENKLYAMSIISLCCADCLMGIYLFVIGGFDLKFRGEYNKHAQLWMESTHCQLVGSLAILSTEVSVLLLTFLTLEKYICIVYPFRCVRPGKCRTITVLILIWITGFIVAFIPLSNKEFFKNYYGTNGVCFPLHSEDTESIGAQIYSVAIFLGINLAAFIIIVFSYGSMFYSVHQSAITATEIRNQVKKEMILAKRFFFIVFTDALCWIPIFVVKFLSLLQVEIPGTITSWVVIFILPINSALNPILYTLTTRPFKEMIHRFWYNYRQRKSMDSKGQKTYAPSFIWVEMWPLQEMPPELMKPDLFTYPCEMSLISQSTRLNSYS
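HEK293T cells stably expressing RXFP1 were pretreated with the PDE4 inhibitor Ro 20174, exposed to compounds for 30 min at 37C, lysed, and cAMP was read by TR-FRET. Data normalized to buffer (basal) and 29 nM porcine relaxin (100%).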
RXFP1 antag = blocks the human relaxin receptor RXFP1; Q9HBX9; HEK293-RXFP1, relaxin-stimulated cAMP HTRF, 30 min; stronger effect = lower value; activity change, negative = inhibition, % at 57.5 µM; 350,000 tested, 0.59% active;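 active = activity change of -60% or lower, but not beyond a set lower limit; inconclusive = change between -60% and -40%, or beyond the set limit; inactive = change above -40%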
Hits are given with their value; 0 = inactive; ? = inconclusive; - = no result given; [ ] = another dose, or the depositor's remark.

SMILES	pAkt inh	gsp antagonist	ClpP mod	gsp agonist	RXFP1 agonist	RXFP1 antag
CCCCc1ccc(NC(=S)N2CCN(c3ccccn3)CC2)cc1	0	0	-	0	0	-68.7
CCCCOC(=O)CSc1n[nH]c(=O)[nH]c1=O	-123.8%	0	0	0	0	0
Brc1ccsc1-c1csc(-c2ccncc2)n1	0	0	0	18µM	0	0
CN(Cc1cn(C)nc1-c1ccc(Oc2ccccc2)cc1)Cc1cnc2ccccn12	0	39.8µM	0	?	0	0
COc1ccc(N(C)S(=O)(=O)c2ccc3c(c2)CCN3C(=O)C2CC2)c(OC)c1	0	28.2µM	0	0	0	0
COc1cccc(N(C(=O)Cn2nnc3ccccc32)C(C(=O)NCc2ccco2)c2cccnc2)c1 (configuration not stated)	0	0	35µM	0	0	0
CC(NC(=O)c1ccccc1NS(C)(=O)=O)c1ccccc1 (configuration not stated)	0	0	15.8µM	0	0	0
CC1CCCCC12NC(=O)N(CC(=O)c1ccc[nH]1)C2=O (configuration not stated)	0	0	0	0	0	0
Oc1ccc(Br)cc1C=Nc1ccc2c3c(cccc13)CC2	0	0	32µM	0	0	0
CC1CCN(c2ccc(C(=O)O)cc2NS(=O)(=O)c2ccc(Br)cc2)CC1	0	0	20µM	0	0	-
NCCCCCC(=O)N/N=C/c1coc2ccccc2c1=O	0	0	18µM	0[15.4 µM]	?	0
Cc1ccc(-c2nnc(SCC(=O)O)n2N)cc1	0	0	0	?	0	0
CN(c1ncnc2c1c(-c1ccccc1)cn2-c1ccc(F)cc1)C1CCCCC1	-	-	28µM	-	0	0
CCOc1ccc2[nH]c(=O)c(CN(Cc3ccc(C)cc3)C(=O)N3CCCC3)cc2c1	0	0	31.6µM	0	0	0
COc1cc2nc(SCC(=O)Nc3cccc(C)c3)n3nc(CCn4c(C)nc5ccccc54)nc3c2cc1OC	-	-	0	-	18µM	0
Cc1ccc(S(=O)(=O)N(CC(=O)Nc2cccc([N+](=O)[O-])c2)C2CCCCC2)cc1	0	0	0	0	0	0
CC(=O)c1ccc(-c2ccc(C(=O)N3CCN(c4ccc(F)cc4)CC3)o2)cc1	0	28µM	0	0	0	0
O=C(Nc1ccccc1)Nc1cccc(Cl)c1	0	31.6µM	0	0	0	0
Cc1ccc(Sc2c(O)c3ccccc3n(C)c2=O)cc1	0	0	0	13µM	?	0
O=C(O)c1ccccc1-c1ccccc1C(=O)NCc1ccccc1F	0	0	8.91µM	0[15.4 µM]	0	0
CCOC(=O)Cc1c(C)nc2cc(-c3ccc(C(C)(C)C)cc3)nn2c1C	-	-	0	-	0	0
NC(=O)c1cc[n+](CC2=C(C(=O)[O-])N3C(=O)[C@@H](NC(=O)Cc4cccs4)[C@H]3SC2)cc1	-	-	-	-	-	0
Cc1nn(C)c(Cl)c1S(=O)(=O)N(Cc1ccco1)c1ncnc2nc[nH]c12	-	-	0	-	-	-
COc1ccc2nc(-c3ccccc3)cc(C(=O)OCC(=O)NC3CC3)c2c1	0	0	10µM	0	0	0
CCOC(=O)c1cc(-c2cccnc2)nn1-c1ccccc1	0	0	-	0[15.4 µM]	0	0
SMILES	pAkt inh	gsp antagonist	ClpP mod	gsp agonist	RXFP1 agonist	RXFP1 antag
COC(=O)c1cc(NS(=O)(=O)c2ccc(N3CCCCC3)c([N+](=O)[O-])c2)cc(C(=O)OC)c1	-98%	0	0	0	0	0
Cc1cn(C2CC(O)C(CO)O2)c(=O)n(Cc2ccccc2)c1=O (configuration not stated)	0	0	0	0	-	0
Cc1nn(C(C)C)c(C)c1CN1CCC(C(=O)Nc2cccc(-c3cccc(F)c3)c2)CC1	0	0	0	0	0	-82
COc1ccc(NC(=O)Cn2c(=O)cnc3ccccc32)cc1S(=O)(=O)N1CCCCC1	0	0	0	0	0	0
O=C(NCC1CC1(Cl)Cl)Nc1ccc(Cl)c(Cl)c1 (configuration not stated)	0	?	-	0	0	-67.0
CN(Cc1ccc(Cl)s1)C(=O)CNC(=O)CNC(=O)c1ccc(Cl)cc1Cl	0	0	0	0	0	0
CC1CCCC(C)N1C(=O)Cn1nnc(-c2ccccc2)n1 (configuration not stated)	0	0	0	16µM	0	0
O=C(N/N=C/c1ccccc1)c1ccc(-c2ccccc2)cc1	0	0	0	0	0	0
CC(=O)Nc1ccc(Nc2nc3ccc(C)cc3n3nnnc23)cc1	-	-	0	-	0	0
CCCCNC(=O)c1sc(=S)n2c1[nH]c(=O)c1ccc(C(=O)NCCc3ccc(OC)c(OC)c3)cc12	0	35µM	0	?	0	0
COC(=O)c1cc(C#N)c(N(C)Cc2ccccc2)nc1C	0	0	?	0	0	0
N#CCOC(=O)[C@H](Cc1c[nH]c2ccccc12)NS(=O)(=O)c1ccc(Cl)cc1	0	0	0	0	0	0
CC1CN(C(=O)c2cc3c(=O)n4ccccc4nc3s2)CC(C)O1 (configuration not stated)	0	0	17.8µM	0	0	0
O=C(c1ccc(F)c(S(=O)(=O)N2CCOCC2)c1)N1CCN(c2ccc(F)cc2)CC1	0	0	0	0	0	0
Cc1ccc(C)c(NC(=O)CSc2nnc(-c3n[nH]c4ccccc34)o2)c1	0	0	0	0	0	0
COc1ccc2[nH]c(=O)c(CN(C)C(=O)c3ccncc3)cc2c1	-	0	?	?	0	0
Cc1cccc(C)c1NC(=O)C(C1CC1)n1c(=O)c(-c2cc3ccccc3[nH]2)nc2ccccc21 (configuration not stated)	0	-	0	-	-	-
CCCc1cc(=O)oc2cc(C)cc(OCC(=O)NC3CC3)c12	0	0	0	0	0	0
COc1ccc(CC(=O)Nc2ccc3nc(N4CCCCC4)cc(C)c3c2)cc1	-	-	0	-	0	0
O=C(c1c(Cl)cccc1Cl)N1CCN(c2ccccn2)CC1	0	0	32µM	0	0	0
CC(=O)Nc1ccc(C=CC=Cc2cccc([N+](=O)[O-])c2)cc1	0	?	0	0	-	-60.6
CCCC(=O)O[C@]1(C(=O)CC)CC[C@H]2[C@@H]3CCC4=CC(=O)CC[C@]4(C)[C@H]3[C@@H](O)C[C@@]21C	-	-	-	-	-	0
Cc1ccc([C@H]2C(C(=O)O)=CC[C@@H](c3ccc(Cl)c(Cl)c3)N2S(=O)(=O)c2ccc(C)cc2)cc1	0	0	0	-	-	-
O=C(c1ccc2c(c1)N(Cc1ccc(F)cc1)CCS2)N1CCN(c2ccccc2)CC1	-	-	0	-	0	0
O=C(Nc1nnc(CSCc2ccc(Cl)cc2)s1)c1cccc([N+](=O)[O-])c1	0	0	25µM	0[15.4 µM]	0	0
CCC(=O)Nc1cc(C(=O)OCC(=O)c2ccc(Cl)cc2Cl)ccc1C	0	0	0	0	0	0
Cc1ccc(C)c(NC(=O)C(c2ccccc2)N2Cc3ccccc3C2=O)c1 (configuration not stated)	-	-	0	-	0	0
COc1ccccc1Oc1coc2c(CN(C)C)c(O)ccc2c1=O	0	0	28µM	?	0	0
Cc1cc(NCCCn2ccnc2)n2nc(-c3ccc(F)cc3)cc2n1	0	0	0	0	0	0
